Bioassay records (PubChem)
PLC-gamma1 inh: PLC-gamma1 enzyme inhibitors, primary screen, biochemical, fluorescence, purified enzyme; AID 720700, 2013; fluorogenic substrate; 1-phosphatidylinositol 4,5-bisphosphate phosphodiesterase gamma-1 (Homo sapiens), P19174; 0.84% of 370,000 active; inhibition, % at 12.2 µM; in the data active = inhibition above about 9.5%
PLC-beta3 inh: human PLC-beta3 inhibitors, primary screen, biochemical, fluorescence. Purified PLC-beta3, fluorogenic substrate. inhibition, % at 12.2 µM. 1-phosphatidylinositol 4,5-bisphosphate phosphodiesterase beta-3 (Homo sapiens), Q01970. 0.18% of 370,000 active. AID 720704, 2013;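 also: 0% = median of compound wells on plate and 100% = full blocker control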
ADAM17 inh: ADAM17 inhibitors, primary screen, biochemical, QFRET. Disintegrin and metalloproteinase domain-containing protein 17 (Homo sapiens), P78536. recombinant ADAM17, EDANS/DABCYL FRET peptide cleavage. inhibition, % at 6.95 µM. 0.83% of 370,000 active. AID 720648, 2013;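 active = inhibition above the mean of compounds lying between control limits plus 3 SD, set per campaign, cut at about 8.5% in these data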;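 also: 0% = DMSO-only wells as the low control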
ADAM10 inh: human ADAM10 inhibitors, primary screen, biochemical, QFRET, HTS; Disintegrin and metalloproteinase domain-containing protein 10 (Homo sapiens), O14672; recombinant ADAM10, EDANS/DABCYL FRET peptide cleavage, 3 h; inhibition, % at 7 µM; 0.62% of 370,000 active; AID 720582, 2013;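 active = inhibition above a per-campaign cutoff equal to the mean of compounds falling between control-based bounds plus 3 SD, cut at about 20% in these data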;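 also: 0% = DMSO wells while the 100% control is not disclosed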
KLK7 zymogen act: proKLK7 zymogen activators, primary screen, biochemical, fluorescence intensity; Kallikrein-7 (Homo sapiens), P49862; purified proKLK7, EDANS-DABCYL substrate fluorescence; 100% is mature enzyme control, 0% vehicle; activation, % at 7 µM; 0.9% of 370,000 active; AID 652039, 2013;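 active = activation above the mean of all tested compounds plus 3 SD, computed per campaign excluding outliers beyond control limits, cut at about 13% in these data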
PLCg1 ctr: PLC-gamma1 enzyme inhibitors, counter-screen for PLC-beta3 inhibitor project, biochemical, fluorescence; purified PLC-gamma1, fluorogenic substrate; inhibition, % at 12.3 µM; shares compounds with PLC-gamma1 inh; 3.1% of 3,300 active; in the data active = inhibition above about 9.5%
PLCb3 confirm: PLC-beta3 inhibitor confirmation, biochemical, fluorescence, purified enzyme | fluorogenic substrate fluorescence | shares compounds with PLC-gamma1 inh | inhibition, % at 12.3 µM | 1% of 3,300 active
Starred values were filed as active, the others as inactive; nt = not tested or not shown. The list is not random: actives were taken first. Their share in the collection is about 2.9%. Rule as the data show it, unless noted: active = inhibition above about 11%; inactive = the rest.

SMILES	PLC-gamma1 inh	PLC-beta3 inh	ADAM17 inh	ADAM10 inh	KLK7 zymogen act	PLCg1 ctr	PLCb3 confirm
COC(=O)C1CN(Cc2ccc(F)cc2)CCS(=O)(=O)N1Cc1ccc(C(F)(F)F)cc1 (stereo not drawn)	-2	-1	4	12	0	nt	nt
Cc1ccccc1Nc1nc(N)nc(CSc2nncn2C)n1	1	-4	-2	4	0	nt	nt
CC(=O)Nc1cccc(-c2ccnc3c2CC(C(=O)NCC2CCOCC2)O3)c1 (stereo not drawn)	12*	13*	5	7	0	-1	3
CCOP(=O)(OCC)c1ccc2ccc3ccccc3c(=O)c2c1	-5	-5	-20	-62	0	nt	nt
CCC(=O)N1CCc2cc(S(=O)(=O)CCC(=O)NCCc3ccc(S(N)(=O)=O)cc3)ccc21	10*	-2	4	6	0	-1	-2
c1ccc2[nH]c(Cn3nnc4ccccc43)nc2c1	-3	1	-1	7	0	nt	nt
O=C(CNC(=O)c1ccc(Br)o1)NC12CC3CC(CC(C3)C1)C2	9.9*	4	2	3	-1	1	4
Clc1nc(Cl)nc(N(c2ccccc2)c2ccccc2)n1	9.6*	6	3	2	0	-5	0
CN1CCN(C(c2ccccc2)c2nnnn2C(C)(C)C)CC1 (stereo not drawn)	12*	5	3	1	0	-1	-7
Cc1ccc(NC(=O)C[n+]2cc(-c3ccccc3)n3c2CCC3)cc1	0	-5	-8	0	0	nt	nt
O=c1[nH]n(-c2ccc(Cl)cc2)c(=O)c(Cl)c1Cl	9.8*	3	7	5	1	-8	-7
Cc1ccc[n+](/C(=C\C(=C=[N-])C#N)C(=O)c2ccc(Cl)cc2)c1	9.7*	6	5	15	0	2	6
Cn1c(=O)oc2cc(S(=O)(=O)N3CCN(c4ccccc4)CC3)ccc21	11*	4	3	6	0	7	2
CCOC(=O)[C@@]12CCCC3=C1N(CCC3)C(=O)[C@H]2CC(=O)NCc1ccccc1	0	3	-2	-2	0	nt	nt
Cc1ccc(S(=O)(=O)N2CCOCC2)cc1NC(=O)c1cc2c(s1)CCC2	10*	3	2	12	1	-6	-2
Nc1cc(S(=O)(=O)O)cc([N+](=O)[O-])c1O	33*	-1	-1	2	0	64*	10
c1cn2cc(-c3ccc(CN4CCOCC4)cc3)ccc2n1	-12	-13	-7	-29	0	nt	nt
N#Cc1cccc(CNCC(=O)N2CCC3(CC2)OCCO3)c1	1	1	-2	1	1	nt	nt
CCCc1n[nH]c2c1C(=O)CC(C)(C)C2	11*	8	3	8	0	-3	-1
CCN(C(=O)COC(=O)c1ccc(OCc2c(C)noc2C)cc1)c1ccccc1	14*	2	2	6	0	-1	0
CCC(CO)Nc1cccc2c1S(=O)(=O)N(Cc1cn(Cc3ccc(C(F)(F)F)cc3)nn1)Cc1ccccc1O2 (stereo not drawn)	-7	-7	-1	-51	0	nt	nt
CCN(C(=O)C1CCCN1S(=O)(=O)c1cccnc1)c1ccccc1 (stereo not drawn)	1	4	2	9	0	nt	nt
CC(CCN1CCC(C(O)(c2ccccc2)c2ccccc2)CC1)Oc1ccc(C#N)cc1F (stereo not drawn)	8	6	4	8	0	nt	nt
COC(=O)C(NC(=O)CCc1c(C)nc2ncnn2c1C)C(C)C (stereo not drawn)	9.7*	3	4	8	1	-5	0
Cc1ccccc1Cn1cc(CN2[C@H](C)COc3cc(Br)ccc3S2(=O)=O)nn1	0	1	1	3	1	nt	nt
SMILES	PLC-gamma1 inh	PLC-beta3 inh	ADAM17 inh	ADAM10 inh	KLK7 zymogen act	PLCg1 ctr	PLCb3 confirm
O=C(CSCc1ccccc1)Nc1cccc(F)c1	11*	9	-1	8	0	4	8
O=C(Nc1cc(Cl)ccc1F)C1CCCN1S(=O)(=O)c1cccc2cccnc12 (stereo not drawn)	3	3	-3	-3	0	nt	nt
Cc1ccc(Oc2nnc(-c3ccccc3)cc2C#N)cc1	3	2	-2	3	-1	nt	nt
CC(=O)c1c(C)nn(C(=O)N2CCOCC2)c1C	8	15*	3	0	0	-7	-4
COC(=O)C1=C(C)N(C)C(=NCc2ccc(OC)cc2)NC1c1ccccc1 (stereo not drawn)	1	4	-5	-4	0	nt	nt
Cc1cc(OCCCC(=O)NCCc2ccccn2)ccc1Cl	9.5*	-6	3	1	0	-2	-2
CCOC(=O)C(Sc1nn(C)c(=S)s1)C(C)=O (stereo not drawn)	3	11*	4	12	0	6	2
COC(=O)C1=C(C)N(Cc2ccc(Br)cc2)C(=S)NC1c1cccc(Br)c1 (stereo not drawn)	2	0	1	3	0	nt	nt
CCCCOC(=O)Oc1ccc2c(=O)c(Oc3cc(C)cc(C)c3)coc2c1	-218	-244	-63	-195	4	nt	nt
CC(=O)Nc1ccc(NS(=O)(=O)c2cc(Cl)ccc2Cl)cc1	9.7*	-4	3	4	0	-3	0
COc1ccc(C(=O)NCC(C)(C)N2CCOCC2)cc1S(=O)(=O)NCc1ccc(Cl)cc1	12*	-10	-2	-12	0	-4	0
COc1ccc(Cn2cnc3c(N)c(C)c(C)cc32)cc1	6	3	0	8	0	nt	nt
COc1ccc(C(=O)OCCN(C)C2CN(Cc3cn(Cc4ccccc4Cl)nn3)S(=O)(=O)C2)cc1OC (stereo not drawn)	-1	0	-4	-4	0	nt	nt
O=C(Cc1cccs1)Nc1ccc(F)c(S(=O)(=O)N2CCOCC2)c1	9.9*	1	4	4	-1	-5	-1
O=C(NCC(c1ccco1)N1CCN(c2ccccc2)CC1)C(=O)NC1CCCCC1 (stereo not drawn)	0	-1	-2	-7	0	nt	nt
